Test results published in PubChem BioAssay.
Results filed as inconclusive are left out. The source made the active and inactive calls.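 The calls were made as follows, unless noted: active = normalized viability below 100% at a tested concentration; inactive = the rest.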

Key:
[1] = ovarian cancer cell viability with rucaparib, profiling panel, oncology-focused library, rucaparib conditional (AID 1508598); conditions: patient-derived ovarian cancer cells, CellTiter-Glo viability, 144 h, stronger effect = lower value
[2] = growth inhibition of DIPG glioma cells, dose response, cell-based, SU-DIPG-XVII, MIPE5.0, CellTiter-Glo, qHTS (AID 1347060; cut-off not given, nearly all actives have AC50 up to about 26 µM;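 as to AC50: cells exposed to compound for 48 hours before viability readout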); conditions: SU-DIPG-XVII viability, CellTiter-Glo ATP luminescence
[3] = growth inhibition of DIPG glioma cells, dose response, cell-based, JHH-DIPG-1, MIPE4.0, CellTiter-Glo, qHTS (AID 1347062; cut-off not given, nearly all actives have AC50 up to about 27 µM;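 as to AC50: cells exposed to compound for two days before readout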); conditions: JHH-DIPG-1 viability, CellTiter-Glo ATP luminescence
[4] = growth inhibition of DIPG glioma cells, dose response, cell-based, SU-DIPG-XIII, MIPE5.0, CellTiter-Glo, qHTS (AID 1347064; cut-off not given, nearly all actives have AC50 up to about 23 µM;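 as to AC50: cells exposed to compound for 48 hours before the viability read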); conditions: SU-DIPG-XIII viability, CellTiter-Glo ATP luminescence
[5] = viability loss in pontine glioma line – cell-based, SU-DIPG-XXV, MIPE5.0, CellTiter-Glo, qHTS, dose response (AID 1347065; cut-off not given, nearly all actives have AC50 up to about 26 µM;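 also: cells exposed to compound for 48 hours before ATP readout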); conditions: CellTiter-Glo ATP luminescence
[6] = JHH-DIPG-1 glioma cell viability, MIPE5.0 library, CellTiter-Glo luminescence, qHTS (AID 1347067; cut-off not given, nearly all actives have AC50 up to about 26 µM;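 also: cells exposed to compound for 48 hours before readout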); conditions: JHH-DIPG-1 glioma viability, CellTiter-Glo ATP luminescence
[7] = SU-DIPG-XXV glioma cell viability, MIPE5.0 library, qHTS (AID 1347068; cut-off not given, nearly all actives have IC50 up to about 30 µM;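 as to IC50: cells exposed to compound for 48 hours before viability readout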)
[8] = modifiers of HSF1 nuclear foci, imaging, Selleck Cancer Library (AID 1347162; in the data active = plate-normalised HSF1 focus index below about 0.46); conditions: human cells, at 10 µM; SSMD: measured here: HSF1 foci SSMD mean; cell count: measured here: cell number; plate-normalised HSF1 focus index: stronger effect = lower value
[9] = SU-DIPG-VI glioma cell viability, MIPE4.0 library, CellTiter-Glo luminescence, qHTS (AID 1347066; cut-off not given, nearly all actives have AC50 up to about 30 µM;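 also: cells exposed to compound for 48 hours before readout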); conditions: CellTiter-Glo ATP luminescence
[10] = growth inhibition of DIPG glioma cells, dose response, cell-based, SU-DIPG-IV, MIPE4.0, CellTiter-Glo, qHTS (AID 1347063; cut-off not given, nearly all actives have AC50 up to about 30 µM;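 also: compound exposure lasted 48 hours before the viability readout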); conditions: SU-DIPG-IV viability, CellTiter-Glo ATP luminescence
[11] = sensitizers of A549 cells to miR-34 induction, primary screen, imaging, A549 dox-inducible miR-34, nuclei and caspase counts (AID 1347080;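 active = compounds whose cell count with miR-34 switched on is under 0.7 times the count with it off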); conditions: A549 miR-34 inducible, Hoechst nuclei count, 48 h
[12] = survival rescue of mitochondrial mutant cells in low glucose, primary screen, MELAS cybrids, Rieske KO mouse fibroblasts, CellTiter-Glo (AID 1508586;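 active = mean z-score across replicates of 1.96 or higher in either the MELAS or the Rieske mutant cell line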;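 also: z relative to plate mean and SD of compound and empty wells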)
[13] = at 1.25 µM, OCI-C5x cells, without rucaparib
[14] = at 1.25 µM, OCI-P5x cells, with rucaparib 20 µM, 100% = cells with rucaparib alone
[15] = at 1.25 µM, OCI-P5x cells, without rucaparib
[16] = at 5 µM, OCI-C5x cells, with rucaparib 10 µM, 100% = cells with rucaparib alone
[17] = at 5 µM, OCI-C5x cells, without rucaparib
[18] = at 5 µM, OCI-P5x cells, with rucaparib 20 µM, 100% = cells with rucaparib alone
[19] = at 5 µM, OCI-P5x cells, without rucaparib
[20] = stronger effect = lower value, cell number ratio, induced over uninduced
[21] = measured here: relative caspase fold change +Dox/-Dox
[22] = measured here: total cells with miR-34 induction, stronger effect = lower value
[23] = measured here: total cells without miR-34 induction
[24] = MELAS cybrid survival, CellTiter-Glo 48 h, stronger effect = higher value
[25] = Rieske KO mouse fibroblast survival, CellTiter-Glo 72 h
[26] = at 0.000305 µM, OCI-C5x cells, with rucaparib 10 µM, 100% = cells with rucaparib alone
[27] = at 0.000305 µM, OCI-C5x cells, without rucaparib
[28] = at 0.000305 µM, OCI-P5x cells, with rucaparib 20 µM, 100% = cells with rucaparib alone
[29] = at 0.000305 µM, OCI-P5x cells, without rucaparib
[30] = at 0.00122 µM, OCI-C5x cells, with rucaparib 10 µM, 100% = cells with rucaparib alone
[31] = at 0.00122 µM, OCI-C5x cells, without rucaparib
[32] = at 0.00122 µM, OCI-P5x cells, with rucaparib 20 µM, 100% = cells with rucaparib alone
[33] = at 0.00122 µM, OCI-P5x cells, without rucaparib
[34] = at 0.00488 µM, OCI-C5x cells, with rucaparib 10 µM, 100% = cells with rucaparib alone
[35] = at 0.00488 µM, OCI-C5x cells, without rucaparib
[36] = at 0.00488 µM, OCI-P5x cells, with rucaparib 20 µM, 100% = cells with rucaparib alone
[37] = at 0.00488 µM, OCI-P5x cells, without rucaparib
[38] = at 0.0195 µM, OCI-C5x cells, with rucaparib 10 µM, 100% = cells with rucaparib alone
[39] = at 0.0195 µM, OCI-C5x cells, without rucaparib
[40] = at 0.0195 µM, OCI-P5x cells, with rucaparib 20 µM, 100% = cells with rucaparib alone
[41] = at 0.0195 µM, OCI-P5x cells, without rucaparib
[42] = at 0.0781 µM, OCI-C5x cells, with rucaparib 10 µM, 100% = cells with rucaparib alone
[43] = at 0.0781 µM, OCI-C5x cells, without rucaparib
[44] = at 0.0781 µM, OCI-P5x cells, with rucaparib 20 µM, 100% = cells with rucaparib alone
[45] = at 0.0781 µM, OCI-P5x cells, without rucaparib
[46] = at 0.313 µM, OCI-C5x cells, with rucaparib 10 µM, 100% = cells with rucaparib alone
[47] = at 0.313 µM, OCI-C5x cells, without rucaparib
[48] = at 0.313 µM, OCI-P5x cells, with rucaparib 20 µM, 100% = cells with rucaparib alone
[49] = at 0.313 µM, OCI-P5x cells, without rucaparib
[50] = at 1.25 µM, OCI-C5x cells, with rucaparib 10 µM, 100% = cells with rucaparib alone

CCC[C@H](Nc1nc(-c2ccc(NC(=O)NCC)c(OC)c2)ncc1C)c1cccnc1
active: viability [1, 13] 23.4% | viability [1, 14] 41.8% | viability [1, 15] 9.8% | viability [1, 16] 39.3% | viability [1, 17] 25.1% | viability [1, 18] 50.6% | viability [1, 19] 10.1%

COc1cc(N2CCC(N3CCN(C)CC3)CC2)ccc1Nc1ncc(Cl)c(Nc2ccccc2S(=O)(=O)C(C)C)n1
active: AC50 [2] 0.372 µM | AC50 [3] 18.7 µM | AC50 [4] 0.661 µM | AC50 [5] 0.59 µM | AC50 [6] 1.05 µM | IC50 [7] 2.35 µM
6520: cell count [8]
1.02: SSMD [8]
inactive: plate-normalised HSF1 focus index [8] 1.07

CN1CC(=O)NC1=NC(=O)Nc1cccc(Cl)c1
inactive: outcome [2] | outcome [3] | outcome [4] | outcome [5] | outcome [6] | outcome [7]
active: AC50 [9] 23.5 µM

O=C(Nc1ccccc1)Nc1ccc(-c2ccc(C(=O)[C@@H]3CCC[C@H]3C(=O)O)cc2)cc1
inactive: outcome [2] | outcome [3] | outcome [5] | outcome [9] | outcome [6] | outcome [7]

CN(C)c1ccccc1CN1CCCN(Cc2ccccc2N(C)C)C1c1ccncc1
1.08: SSMD [8]
inactive: outcome [5] | outcome [9] | outcome [7] | plate-normalised HSF1 focus index [8] 1.07
active: AC50 [2] 26.3 µM | AC50 [3] 20.9 µM
6990: cell count [8]

Nc1nc(Nc2ccc(S(N)(=O)=O)cc2)nn1C(=O)c1c(F)cccc1F
1400: cell count [11, 22]
-1.32: z-score [12, 25]
-0.763: SSMD [8]
1580: cell count [11, 23]
0.788: fold change [11, 21]
active: AC50 [2] 6.61 µM | AC50 [10] 9.35 µM | AC50 [4] 4.68 µM | AC50 [5] 6.61 µM | IC50 [7] 10.5 µM | viability [1, 26] 95% | viability [1, 27] 99.5% | viability [1, 28] 89.3% | viability [1, 29] 84.9% | viability [1, 30] 96.6% | viability [1, 31] 96.5% | viability [1, 32] 91.5% | viability [1, 33] 86% | viability [1, 34] 93.6% | viability [1, 35] 93.3% | viability [1, 36] 94.7% | viability [1, 37] 94.4% | viability [1, 38] 94.9% | viability [1, 39] 98.4% | viability [1, 40] 92.3% | viability [1, 41] 94.6% | viability [1, 42] 91.7% | viability [1, 43] 90.6% | viability [1, 44] 87.9% | viability [1, 45] 84% | viability [1, 46] 93.3% | viability [1, 47] 86.1% | viability [1, 48] 90.8% | viability [1, 49] 87.7% | viability [1, 50] 82.9% | viability [1, 13] 83.9% | viability [1, 14] 87.4% | viability [1, 15] 69.8% | viability [1, 16] 13.2% | viability [1, 17] 11.5% | viability [1, 18] 19.1% | viability [1, 19] 13.1%
6780: cell count [8]
inactive: outcome [9] | fold change [11, 20] 0.887 | plate-normalised HSF1 focus index [8] 0.961 | z-score [12, 24] -0.135

Clc1ccc(COC(Cn2ccnc2)c2ccc(Cl)cc2Cl)c(Cl)c1 (configuration not stated)
inactive: outcome [3]
active: AC50 [2] 26.3 µM | AC50 [5] 23.5 µM | AC50 [6] 20.9 µM

COc1cc2nccc(Oc3ccc(NC(=O)Nc4cc(C)on4)c(Cl)c3)c2cc1OC
2720: cell count [11, 22]
3.28: SSMD [8]
inactive: fold change [11, 20] 1.35 | plate-normalised HSF1 focus index [8] 1.19 | z-score [12, 24] -0.36 | viability [1, 26] 115% | viability [1, 27] 105% | viability [1, 28] 104% | viability [1, 30] 109% | viability [1, 32] 101% | viability [1, 34] 107% | viability [1, 35] 106% | viability [1, 38] 113% | viability [1, 42] 113% | viability [1, 46] 133% | viability [1, 47] 109% | viability [1, 50] 138% | viability [1, 16] 150% | viability [1, 17] 104%
2010: cell count [11, 23]
0.722: fold change [11, 21]
7170: cell count [8]
0.933: z-score [12, 25]
active: AC50 [2] 8.33 µM | AC50 [10] 18.7 µM | AC50 [4] 9.34 µM | AC50 [5] 5.9 µM | AC50 [6] 14.8 µM | IC50 [7] 9.34 µM | viability [1, 29] 96.5% | viability [1, 31] 100% | viability [1, 33] 94.7% | viability [1, 36] 92.6% | viability [1, 37] 93.9% | viability [1, 39] 96.2% | viability [1, 40] 98.1% | viability [1, 41] 86.6% | viability [1, 43] 88.6% | viability [1, 44] 92.2% | viability [1, 45] 87.4% | viability [1, 48] 88.2% | viability [1, 49] 91.5% | viability [1, 13] 93.1% | viability [1, 14] 81.9% | viability [1, 15] 86.1% | viability [1, 18] 70.8% | viability [1, 19] 82.8%

CCOc1cc2ncc(C#N)c(Nc3ccc(OCc4ccccn4)c(Cl)c3)c2cc1NC(=O)/C=C/CN(C)C
7340: cell count [8]
inactive: outcome [9] | plate-normalised HSF1 focus index [8] 0.928
active: AC50 [2] 14.8 µM | AC50 [10] 0.148 µM | AC50 [4] 5.9 µM | AC50 [5] 0.934 µM | AC50 [6] 5.25 µM
-1.15: SSMD [8]

Cc1ncc(-c2ccnc(Nc3ccc(S(C)(=O)=O)cc3)n2)n1C(C)C
1790: cell count [11, 23]
1.12: fold change [11, 21]
inactive: fold change [11, 20] 0.998 | z-score [12, 24] 1.7
-2.84: z-score [12, 25]
active: AC50 [2] 5.25 µM | AC50 [10] 2.35 µM | AC50 [4] 3.72 µM | AC50 [5] 4.68 µM | AC50 [6] 4.68 µM | IC50 [7] 2.95 µM
1780: cell count [11, 22]

CCOc1cc(/C=C2/C(=O)N(c3ccccc3)N=C2C)cc(Cl)c1OCC(=O)OC
1.24: SSMD [8]
6670: cell count [8]
inactive: outcome [2] | outcome [3] | outcome [5] | outcome [6] | outcome [7] | plate-normalised HSF1 focus index [8] 1.07

CNC(=O)c1c(-c2ccc(F)cc2)oc2cc(N(CCO)S(C)(=O)=O)c(C3CC3)cc12
active: AC50 [3] 20.9 µM
inactive: outcome [2] | outcome [6]
